Results on 38 molecules are retold here after PubChem BioAssay (NCATS).

Values without a mark were called inactive. Calls follow the shape of the dose curve; as a rule, active = well fitted curve in the direction sought with a large enough effect; inconclusive = small, poorly fitted or top-dose-only effect, or another doubt; inactive = no such curve, though single readings can be large; an effect the other way counts as inactive or inconclusive. Records with an inconclusive call do not appear.

The nature of the first assay: qHTS for compounds that reverse cellular toxicity of Amyloid beta (A-beta) peptide in yeast: LOPAC Validation Assay (AID 720559).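 Also: plate controls were DMSO for no effect and equimolar ferric chloride plus clioquinol rescue for full effect.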 Conditions: yeast expressing A-beta; series mostly up to 46.1 µM; growth rescue, positive = activation: at the top concentration. Put shortly:
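Rescue of A-beta toxicity was scored as yeast growth by 600 nm absorbance after 48 hr at 30 C with compound. Normalization used DMSO (negative) and equimolar ferric chloride plus clioquinol (positive).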
On to `NC(N)=NOCCC(N)C(=O)O` (configuration not stated), for which the “growth rescue, positive = activation” value is -3.7%.

As for `CC[C@@H](C(N)=O)N1CCCC1=O`, the “growth rescue, positive = activation” value is 0.769%.

For the molecule `Cc1nccc2c1[nH]c1ccccc12`, the “growth rescue, positive = activation” value was -1.62%.

As for `NC1CC1c1ccccc1` (configuration not stated), the “growth rescue, positive = activation” value is -1.58%.

On to `O=C1CCCN1CC#CCN1CCCC1`, for which the “growth rescue, positive = activation” value was 0.848%.

For the molecule `Oc1ccc2c3c1O[C@H]1c4[nH]c5c(c4C[C@@]4(O)[C@@H](C2)N(CC2CC2)CC[C@]314)C[C@@]1(O)[C@H]2Cc3ccc(O)c4c3[C@@]1(CCN2CC1CC1)[C@H]5O4`, the “growth rescue, positive = activation” value is -4.02%.

For `CC[C@@]1(O)C(=O)OCc2c1cc1n(c2=O)Cc2cc3ccccc3nc2-1`, the “growth rescue, positive = activation” value was -4.93%.

Regarding `C[C@]12CCC3C(CC[C@H]4C[C@H](O)CC[C@]34C)C1CC[C@@H]2C(=O)CO` (some centres not stated), the “growth rescue, positive = activation” value is -14.5%.

`O=C(O)Cc1cnc[nH]1`: the “growth rescue, positive = activation” value was -6.86%.

For the molecule `CC(=O)NCCc1c[nH]c2ccccc12`, the “growth rescue, positive = activation” value is -5.28%.

Consider `C#CCOC(=O)C1=CCCN(C)C1`, for which the “growth rescue, positive = activation” value is -1.67%.

Turning to `NC(CCP(=O)(O)O)C(=O)O` (configuration not stated), the “growth rescue, positive = activation” value is -5.61%.

Consider `CC(=O)[C@H]1CCC2C3CC[C@H]4C[C@H](O)CC[C@]4(C)C3CC[C@@]21C` (some centres not stated), for which the “growth rescue, positive = activation” value is -7.26%.

Regarding `NCCc1c[nH]c2ccc(O)cc12`, the “growth rescue, positive = activation” value is 4.58%.

Take `O=C(N[C@H]1CN2CCC1CC2)c1ccc(Cl)cc1`: the “growth rescue, positive = activation” value is 0.836%.

`CN1C2CCC1CC(OC(=O)c1cc(Cl)cc(Cl)c1)C2` (configuration not stated): the “growth rescue, positive = activation” value is -6.86%.

Take `CCCN(CCC)[C@@H]1CCc2ccc(O)cc2C1`: the “growth rescue, positive = activation” value is -6.28%.

Take `NC(CP(=O)(O)O)C(=O)O` (configuration not stated): the “growth rescue, positive = activation” value is -0.252%.

For `S=C(NC1CCCCC1)N1CCC(c2cnc[nH]2)CC1`, the “growth rescue, positive = activation” value is -1.73%.

`Cc1c(C(=O)c2cccc3ccccc23)c2cccc3c2n1[C@H](CN1CCOCC1)CO3`: the “growth rescue, positive = activation” value was 1.15%.

Turning to `CNCCc1c[nH]c2ccc(O)cc12`, the “growth rescue, positive = activation” value was -1.74%.

Consider `Cn1cnc(CCN)c1`, for which the “growth rescue, positive = activation” value is 0.904%.

Consider `CN[C@@H]1C[C@@H](c2ccc(Cl)c(Cl)c2)c2ccccc21`, for which the “growth rescue, positive = activation” value is -5.88%.

Turning to `c1ccc(C2(c3ccccc3)CC2C2=NCCN2)cc1` (configuration not stated), the “growth rescue, positive = activation” value is -1.9%.

A further assay is described as follows: qHTS for Activators of Parkin Expression: LOPAC Validation Assay (NLuc Reporter) (AID 720572). Conditions: Parkin promoter NanoLuc reporter cells, luminescence, percent of positive control, DMSO as zero; series mostly up to 46.1 µM; activation: at the top concentration. Put shortly:
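Compound effects on Parkin promoter activity were measured as NanoLuc luminescence after 24 h at 37 C. The neuronal reporter line also carried FLuc, which was read first. LOPAC compounds were tested at 7 concentrations, with normalization to DMSO (0%) and positive control (100%).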
`CNCCc1ccc(O)c(O)c1`: the “activation” value was 3.16%.

For `CC(Cc1ccc(O)cc1)NCC(O)c1cc(O)cc(O)c1` (configuration not stated), the “activation” value was -1.29%.

`NCc1cc(=O)[nH]o1`: the “activation” value was -2.74%.

`CCCN1CCC[C@H](c2cccc(O)c2)C1`: the “activation” value was -0.986%.

On to `c1ccc(CCCN2CCN(CCOC(c3ccccc3)c3ccccc3)CC2)cc1`, for which the “activation” value was -18.3%.

As to `CCCN(CCC)C1CCc2ccc(O)cc2C1` (configuration not stated), the “activation” value is 0.555%.

With `C[C@@H]1O[C@H](C[N+](C)(C)C)C[C@H]1O`, the “activation” value was -0.35%.

With `NCCc1c[nH]c2ccccc12`, the “activation” value is 1.96%.

As to `c1ccc2sc(C3(N4CCCCC4)CCCCC3)cc2c1`, the “activation” value is -7.22%.

As for `COc1cc(C(O)CN)ccc1O` (configuration not stated), the “activation” value was -2.21%.

Take `C=CCN1CC[C@]23CCCCC2[C@H]1Cc1ccc(O)cc13` (some centres not stated): the “activation” value is -1.28%.

As for `O=C(Cc1ccc(Cl)c(Cl)c1)N1CCCCC1CN1CCCC1` (configuration not stated), the “activation” value is -0.757%.

On to `CCCCc1ccc(C(=O)O)nc1`, for which the “activation” value was -1.09%.

For `NC(=NCCC[C@H](N)C(=O)O)N[N+](=O)[O-]`, the “activation” value was -0.603%.

For the molecule `NC(N)=NOCCC(N)C(=O)O` (configuration not stated), the “activation” value was 1.84%.

With `CC[C@@H](C(N)=O)N1CCCC1=O`, the “activation” value is -0.166%.

With `Cc1nccc2c1[nH]c1ccccc12`, the “activation” value is -1.18%.

As for `NC1CC1c1ccccc1` (configuration not stated), the “activation” value is -0.573%.

For `O=C1CCCN1CC#CCN1CCCC1`, the “activation” value was -0.228%.

For the molecule `Oc1ccc2c3c1O[C@H]1c4[nH]c5c(c4C[C@@]4(O)[C@@H](C2)N(CC2CC2)CC[C@]314)C[C@@]1(O)[C@H]2Cc3ccc(O)c4c3[C@@]1(CCN2CC1CC1)[C@H]5O4`, the “activation” value is -1.57%.

`CC[C@@]1(O)C(=O)OCc2c1cc1n(c2=O)Cc2cc3ccccc3nc2-1`: the “activation” value is -18.6%.

As to `C[C@]12CCC3C(CC[C@H]4C[C@H](O)CC[C@]34C)C1CC[C@@H]2C(=O)CO` (some centres not stated), the “activation” value was -8.81%.

Take `O=C(O)Cc1cnc[nH]1`: the “activation” value was -2.99%.

Consider `CC(=O)NCCc1c[nH]c2ccccc12`, for which the “activation” value was -1.55%.

Take `C#CCOC(=O)C1=CCCN(C)C1`: the “activation” value was -1.96%.

With `NC(CCP(=O)(O)O)C(=O)O` (configuration not stated), the “activation” value was -0.589%.

As for `CC(=O)[C@H]1CCC2C3CC[C@H]4C[C@H](O)CC[C@]4(C)C3CC[C@@]21C` (some centres not stated), the “activation” value was -6.05%.

In the case of `NCCc1c[nH]c2ccc(O)cc12`, the “activation” value was -3.65%.

Consider `O=C(N[C@H]1CN2CCC1CC2)c1ccc(Cl)cc1`, for which the “activation” value is -6.15%.

Regarding `CN1C2CCC1CC(OC(=O)c1cc(Cl)cc(Cl)c1)C2` (configuration not stated), the “activation” value is -9.76%.

Take `CCCN(CCC)[C@@H]1CCc2ccc(O)cc2C1`: the “activation” value was 1.65%.

Regarding `NC(CP(=O)(O)O)C(=O)O` (configuration not stated), the “activation” value was 1.1%.

Regarding `S=C(NC1CCCCC1)N1CCC(c2cnc[nH]2)CC1`, the “activation” value was 0.0954%.

As to `Cc1c(C(=O)c2cccc3ccccc23)c2cccc3c2n1[C@H](CN1CCOCC1)CO3`, the “activation” value was 12.5%.

Regarding `CNCCc1c[nH]c2ccc(O)cc12`, the “activation” value was 6.21%.

With `Cn1cnc(CCN)c1`, the “activation” value was 1.86%.

Consider `CN[C@@H]1C[C@@H](c2ccc(Cl)c(Cl)c2)c2ccccc21`, for which the “activation” value is -20.9%.

Regarding `c1ccc(C2(c3ccccc3)CC2C2=NCCN2)cc1` (configuration not stated), the “activation” value was -5.92%.
